Assay results taken from PubChem BioAssay (Tox21).
Where “and” joins values, the source holds several entries; their conditions need not be identical. Equal entries are not always repeated. Results filed as inconclusive are left out. Some structures have more than one record in an assay (separate samples or runs), and their calls can disagree. Calls of active or inactive are those of the source. Unless noted, calls follow the shape of the dose curve; as a rule, active = well fitted curve in the direction sought with a large enough effect in the repeat runs; inconclusive = weak or mixed curves; inactive = no such curve, though single readings can be large; an effect the other way counts as inactive or inconclusive.

Key:
[1] = qHTS assay to identify small molecule agonists of the peroxisome proliferator-activated receptor delta (PPARd) signaling pathway - cell viability counter screen (AID 743211); also: nearly all actives have a fitted effect of over 55% in size; also: potency is read from the fitted curve at half-maximal effect
In short: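 Read-out: CellTiter-Glo luminescence, 30 min RT, measured in the same wells as the beta-lactamase reporter. Cells: GeneBLAzer PPAR delta UAS-bla HEK293H, 3000 cells/well, compound exposure 17 h at 37C.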

[2] = target: Peroxisome proliferator-activated receptor delta (Homo sapiens) (UniProt Q03181); test: qHTS assay to identify small molecule agonists of the peroxisome proliferator-activated receptor delta (PPARd) signaling pathway (AID 743212; calls by dose curve)
In short: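 Read-out: beta-lactamase FRET fluorescence after 2 h room-temperature incubation with LiveBLAzer B/G substrate. Cells were HEK293H carrying a UAS-bla reporter for PPARd, treated at 37 C with DMSO-dissolved compounds.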

[3] = qHTS assay to identify small molecule antagonists of the peroxisome proliferator-activated receptor delta (PPARd) signaling pathway - cell viability counter screen (AID 743213); also: nearly all actives have a fitted effect of over 50% in size
In short: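 In this counter screen, HEK293H cells carrying a UAS-beta-lactamase reporter are co-treated with test compounds and 300 nM L165041 (final) for 17 h at 37 C; cell viability is quantified by CellTiter-Glo luminescence.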

[4] = qHTS assay to identify small molecule agonists of the farnesoid-X-receptor (FXR) signaling pathway - cell viability counter screen (AID 743218); also: nearly all actives have a fitted effect of over 45% in size
In short: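 Cells were seeded, left 5 h at 37 C and 5% CO2, then dosed with compound in DMSO for 16 h. After the beta-lactamase FRET read, CellTiter-Glo was added and luminescence measured 30 min later.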

[5] = qHTS assay to identify small molecule antagonists of the farnesoid-X-receptor (FXR) signaling pathway - cell viability counter screen (AID 743221; active = well fitted cell-killing curve with a large enough effect in the repeat runs, not every such curve was filed as active; also: nearly all actives have a fitted effect of over 50% in size)
In short: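 HEK 293T FXR-bla cells, 5 h pre-incubation; compound + CDCA 50 uM final, 16 h, 37 C; beta-lactamase FRET read first, then CellTiter-Glo luminescence, 30 min RT.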

[6] = qHTS assay to identify small molecule agonists of the vitamin D receptor (VDR) signaling pathway - cell viability counter screen (AID 743224); also: series mostly up to about 63 µM; nearly all actives have a fitted effect of over 50% in size
In short: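 Cells: VDR-bla, 2,000/well, settled 4 h. Treatment: compounds in DMSO, 16 h, 37C/5% CO2. Readout: CellTiter-Glo luminescence after 30 min RT.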

[7] = qHTS assay to identify small molecule antagonists of the vitamin D receptor (VDR) signaling pathway - cell viability counter screen (AID 743225); also: nearly all actives have a fitted effect of over 50% in size
In short: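 Viability counter screen run in the same wells as the beta-lactamase reporter assay: HEK 293T VDR-UAS-bla cells, 16 h compound exposure at 37C with 3 nM (final) 1-alpha,25-dihydroxyvitamin D3. CellTiter-Glo luminescence, 30 min, room temperature.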

[8] = qHTS assay to identify small molecule agonists of the NFkB signaling pathway (AID 1159509; active = well fitted curve in the direction sought with a large enough effect in the signal ratio in the repeat runs, not every such curve was filed as active; the % refers to the signal ratio; also: series mostly up to about 61 µM)
In short: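 Readout: FRET fluorescence, 405 nm excitation, 460/530 nm emission; beta-lactamase expression disrupts FRET. Cells: ME-180 stably carrying NF-kB-driven bla reporter. Compound exposure 5 hr, 37 C, 5% CO2.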

[9] = qHTS assay to identify small molecule agonists of the endoplasmic reticulum stress response signaling pathway (AID 1159516; active = well fitted activation curve with a large enough effect in the signal ratio in the repeat runs, not every such curve was filed as active; the % refers to the signal ratio)
In short: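 Cells are seeded at 1,500 per well and incubated overnight. Compounds in DMSO are added for 5 hr at 37 C, then beta-lactamase FRET substrate for 2 hr at room temperature, and fluorescence at 460 and 530 nm is measured.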

[10] = qHTS assay to identify small molecule agonists of the endoplasmic reticulum stress response signaling pathway - cell viability counter screen (AID 1159517; calls by dose curve)
In short: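 Steps: seed 1,500 ESRE-bla HeLa cells per well; incubate overnight at 37 C, 5% CO2; add compounds in DMSO for 5 hr; run FRET substrate 2 hr RT; add CellTiter-Glo, wait 30 min, read luminescence.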

[11] = qHTS assay to identify small molecule antagonists of the retinoid-related orphan receptor gamma (ROR-gamma) signaling pathway - cell viability counter screen (AID 1159520); also: nearly all actives have a fitted effect of over 50% in size; also: potency is read from the fitted curve at half-maximal effect
In short: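 Tet-on ROR gamma CHO cells were given compounds for 2 hr, then doxycycline hyclate at 1 uM final, and incubated 16 hr at 37 C. Viability was measured as ATP content by CellTiter-Glo luminescence.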

[12] = qHTS assay to identify small molecule agonists of the AP-1 signaling pathway - cell viability counter screen (AID 1159525; calls by dose curve; also: nearly all actives have a fitted effect of over 55% in size; also: potency is read from the fitted curve at half-maximal effect)
In short: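 Same-well cytotoxicity counter screen of the Tox21 10K library in ME-180 cells. The readout is ATP-dependent luminescence after 5 h compound treatment. Data are normalised to DMSO and tetra n-octyl ammonium bromide controls.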

[13] = qHTS assay to identify small molecule agonists of the AP-1 signaling pathway (AID 1159526; calls by dose curve)
[14] = target: Peroxisome proliferator-activated receptor delta (Homo sapiens) (UniProt Q03181); test: qHTS assay to identify small molecule antagonists of the peroxisome proliferator-activated receptor delta (PPARd) signaling pathway (AID 743215; active = well fitted inhibition curve with a large enough effect in the signal ratio in the repeat runs, not every such curve was filed as active; the % refers to the signal ratio;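 also: cells stimulated with agonist L165041 at 300 nM final during compound exposure; series mostly up to about 62 µM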)
In short: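 Cells: HEK293H with a UAS-driven beta-lactamase reporter responsive to PPARd. Compounds were co-added with L165041 (300 nM, final) and incubated 17 h at 37 C before a 2 h room-temperature FRET substrate step and fluorescence reading.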

[15] = target: Vitamin D3 receptor (Homo sapiens) (UniProt P11473); test: qHTS assay to identify small molecule agonists of the vitamin D receptor (VDR) signaling pathway (AID 743222; calls by dose curve; also: potency is read from the fitted curve at half-maximal effect)
In short: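 Cells carrying a VDR-driven beta-lactamase reporter are seeded at 2,000 per well and rested 4 h. Compounds in DMSO are added for 16 h at 37C, and FRET substrate fluorescence is measured after 2 h at room temperature.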

[16] = target: Vitamin D3 receptor (Homo sapiens) (UniProt P11473); test: qHTS assay to identify small molecule antagonists of the vitamin D receptor (VDR) signaling pathway (AID 743223; active = well fitted inhibition curve with a large enough effect in the signal ratio in the repeat runs, not every such curve was filed as active; the % refers to the signal ratio)
In short: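 Beta-lactamase reporter read-out: FRET substrate fluorescence after 2 h at room temperature, following 16 h exposure of VDR-bla cells to test compound plus 3 nM (final) 1alpha,25-dihydroxyvitamin D3 agonist at 37C.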

[17] = qHTS assay to identify small molecule agonists of the NFkB signaling pathway - cell viability counter screen (AID 1159515; calls by dose curve; also: series mostly up to about 61 µM; nearly all actives have a fitted effect of over 55% in size)
In short: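 Cells are seeded (2,000 NFkB-bla ME-180 per well), rested overnight, and dosed with DMSO-dissolved compounds for 5 hr at 37 C. Viability is then read by CellTiter-Glo luminescence after 30 min at room temperature.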

[18] = target: Bile acid receptor (Homo sapiens) (UniProt Q96RI1); test: qHTS assay to identify small molecule antagonists of the farnesoid-X-receptor (FXR) signaling pathway (AID 743217; active = well fitted inhibition curve with a large enough effect in the signal ratio in the repeat runs, not every such curve was filed as active; the % refers to the signal ratio)
In short: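 Cells carrying a UAS-driven beta-lactamase reporter (GeneBLAzer FXR-UAS-bla HEK 293T) were plated and rested 5 h at 37 °C. Compounds in DMSO were added alongside chenodeoxycholic acid agonist at 50 uM final and left 16 h at 37 °C before FRET substrate readout.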

[19] = target: Bile acid receptor (Homo sapiens) (UniProt Q96RI1); test: qHTS assay to identify small molecule agonists of the farnesoid-X-receptor (FXR) signaling pathway (AID 743220; active = well fitted activation curve with a large enough effect in the signal ratio in the repeat runs, not every such curve was filed as active; the % refers to the signal ratio)
In short: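 FXR-UAS-bla HEK 293T cells carrying a UAS-driven beta-lactamase reporter were plated for 5 h at 37C/5% CO2, then exposed to DMSO-dissolved Tox21 10K compounds for 16 h at 37C. A LiveBLAzer B/G FRET substrate was loaded for 2 h at room temperature before fluorescence reading.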

[20] = target: Nuclear receptor ROR-gamma (Homo sapiens) (UniProt P51449); test: qHTS assay to identify small molecule antagonists of the retinoid-related orphan receptor gamma (ROR-gamma) signaling pathway (AID 1159521; also: nearly all actives have a fitted effect of over 50% in size; also: potency is read from the fitted curve at half-maximal effect)
In short: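 Luminescence readout (ONE-Glo, 30 min RT) after 16 h doxycycline induction; loss of signal scored as antagonism. CHO cells with TET-inducible RORγ and RORE-LUC reporter; compounds added 2 h before 1 uM final doxycycline.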

Measured: Potency

Chain of Vitamin D3 receptor (Homo sapiens) (P11473 whole entry, looked up): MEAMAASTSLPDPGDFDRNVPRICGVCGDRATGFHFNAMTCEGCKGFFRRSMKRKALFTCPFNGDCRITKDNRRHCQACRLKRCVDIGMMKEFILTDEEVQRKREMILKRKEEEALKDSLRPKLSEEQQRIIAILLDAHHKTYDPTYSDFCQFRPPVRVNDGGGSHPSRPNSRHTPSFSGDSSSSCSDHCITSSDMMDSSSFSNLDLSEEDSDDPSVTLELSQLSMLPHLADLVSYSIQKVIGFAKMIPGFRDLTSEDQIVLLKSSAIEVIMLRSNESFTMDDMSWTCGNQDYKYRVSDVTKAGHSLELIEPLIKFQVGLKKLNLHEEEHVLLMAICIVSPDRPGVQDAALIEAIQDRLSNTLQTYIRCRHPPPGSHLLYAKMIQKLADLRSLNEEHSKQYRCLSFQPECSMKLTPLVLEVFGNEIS
Chain of Bile acid receptor (Homo sapiens) (Q96RI1 whole entry, looked up): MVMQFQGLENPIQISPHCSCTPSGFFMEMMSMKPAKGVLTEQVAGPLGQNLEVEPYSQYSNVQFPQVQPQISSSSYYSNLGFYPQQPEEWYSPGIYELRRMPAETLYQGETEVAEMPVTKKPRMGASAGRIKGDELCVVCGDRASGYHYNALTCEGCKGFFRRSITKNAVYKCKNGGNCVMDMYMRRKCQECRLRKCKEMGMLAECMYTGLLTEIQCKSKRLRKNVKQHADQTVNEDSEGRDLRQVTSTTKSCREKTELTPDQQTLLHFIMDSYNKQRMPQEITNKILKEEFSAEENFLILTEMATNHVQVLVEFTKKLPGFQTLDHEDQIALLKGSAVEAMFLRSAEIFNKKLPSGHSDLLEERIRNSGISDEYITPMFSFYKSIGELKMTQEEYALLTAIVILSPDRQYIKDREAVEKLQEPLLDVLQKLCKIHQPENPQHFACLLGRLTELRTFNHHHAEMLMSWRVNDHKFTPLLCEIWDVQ
Chain of Peroxisome proliferator-activated receptor delta (Homo sapiens) (Q03181 whole entry, looked up): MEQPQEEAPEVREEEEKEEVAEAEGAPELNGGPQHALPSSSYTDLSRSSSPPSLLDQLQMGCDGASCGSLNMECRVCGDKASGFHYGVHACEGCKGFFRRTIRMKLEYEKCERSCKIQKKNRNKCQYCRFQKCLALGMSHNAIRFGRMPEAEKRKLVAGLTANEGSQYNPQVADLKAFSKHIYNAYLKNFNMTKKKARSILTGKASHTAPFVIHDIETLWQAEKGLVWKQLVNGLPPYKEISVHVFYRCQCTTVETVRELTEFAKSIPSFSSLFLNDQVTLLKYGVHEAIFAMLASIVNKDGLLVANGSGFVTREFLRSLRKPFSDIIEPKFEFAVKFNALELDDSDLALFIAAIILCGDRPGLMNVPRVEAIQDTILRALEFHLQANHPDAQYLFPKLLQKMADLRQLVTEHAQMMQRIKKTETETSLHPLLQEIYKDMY

CC(=O)[C@@]1(O)CC[C@H]2[C@@H]3CCC4=CC(=O)CC[C@]4(C)[C@H]3CC[C@@]21C
not listed: [14] | [15] | [16] | [17] | [18] | [19] | [20]
inactive: all other assays above

O=[N+]([O-])c1cc(N(CCO)CCO)ccc1NCCO
not listed: [2] | [7] | [11] | [18] | [19] | [20]
inactive: all other assays above

Oc1ccc(OCc2ccccc2)cc1
not listed: [2] | [8]
inactive: all other assays above

O=C(Cl)c1c(Cl)c(Cl)c(C(=O)Cl)c(Cl)c1Cl
not listed: [2] | [7] | [15] | [16] | [17] | [20]
inactive: all other assays above

CCc1ccccc1O
30.5 µM (active) and inactive: [20]
60.8 µM (active) and inactive: [11]
not listed: [7] | [17]
inactive: all other assays above

OCCOCCOCCOCCO
not listed: [2] | [5] | [7] | [8] | [17] | [18] | [19]
inactive: all other assays above

O=[N+]([O-])c1cccc(Cl)c1
not listed: [1] | [2] | [7] | [8] | [18] | [19]
inactive: all other assays above

COCC(C)O (centres undefined)
not listed: [1] | [2] | [7] | [8] | [14] | [18] | [19] | [20]
inactive: all other assays above

CC1(C)O[C@@H]2C[C@H]3[C@@H]4C[C@H](F)C5=CC(=O)CC[C@]5(C)[C@H]4[C@@H](O)C[C@]3(C)[C@]2(C(=O)CO)O1
not listed: [2] | [7] | [8] | [18] | [19]
inactive: all other assays above

Cn1c([N+](=O)[O-])cnc1COC(N)=O
not listed: [8] | [17] | [18] | [19]
inactive: all other assays above

OCC#CCO
inactive and 54.5 µM (active): [11]
not listed: [2] | [5] | [8] | [9] | [14]
inactive: all other assays above

Clc1ccc(Cl)c(Cl)c1Cl
not listed: [1] | [2] | [8]
inactive: all other assays above

CC(C)Cc1ccccc1
not listed: [1] | [2] | [8] | [15] | [16] | [18] | [19] | [20]
inactive: all other assays above

COC(=O)c1ccc(C(=O)OC)cc1
12.5 µM (active) and inactive: [12]
not listed: [2] | [8] | [14] | [18] | [19] | [20]
inactive: all other assays above

C[C@@H]1O[C@@H](OC[C@H]2O[C@@H](Oc3c(-c4ccc(O)c(O)c4)oc4cc(O)cc(O)c4c3=O)[C@H](O)[C@@H](O)[C@@H]2O)[C@H](O)[C@H](O)[C@H]1O
not listed: [8] | [17] | [18] | [19]
inactive: all other assays above

CCc1ccc(O)cc1
not listed: [8] | [17] | [18] | [19] | [20]
inactive: all other assays above

CCCCOCCO
not listed: [1] | [8] | [17]
inactive: all other assays above

O=C1CCCCC1
not listed: [7] | [8] | [17] | [18] | [19]
inactive: all other assays above

Cc1cc(Cc2ccc(N)c(C)c2)ccc1N
not listed: [2] | [5] | [7] | [8] | [14] | [15] | [16]
inactive: all other assays above

CCCCCC/C=C/CCCCCCCC(=O)O
not listed: [1] | [2] | [5] | [8] | [15] | [17] | [20]
inactive: all other assays above

C=C1CC[C@H](O)CC1=C/C=C1\CCC[C@]2(C)[C@@H]([C@H](C)/C=C/[C@H](C)C(C)C)CC[C@@H]12
inactive: [3] | [14] | [19] | [5] | [17] | [9] | [10] | [12]
active: [1] 54.5 µM and 6.16 µM | [15] 3.86 µM
